High-throughput results as filed in PubChem.
Pf Dd2 inh: inhibitors of Plasmodium falciparum Dd2 growth. P. falciparum Dd2 growth, SYBR Green, 72 h; stronger effect = lower value. activity change, % at 10 µM. actives 2.3% (n = 94,000). AID 1159554; in the data active = activity change below about -80%
T cruzi growth: T. cruzi proliferation inhibition; actives 5.9% (n = 77,000); T. cruzi beta-gal in NIH3T3, GalScreen luminescence, 90 h; inhibition, % at 8.34 µM;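 active = mean inhibition above about 93%, with at least 55% of replicates each passing it, limit read from the data, passing the limit was not always enough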
C diff growth: blocks growth of Clostridium difficile. AID 1259249. growth activity, negative = inhibition, % at 16 µg/mL (by protocol). Clostridium difficile clinical isolate growth, OD600, 24 h; stronger effect = lower value. actives 0.25% (n = 86,000);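 active = mean growth activity at or below -80% and every replicate also at or below -80%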;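 note: 0% = DMSO wells and -100% = levofloxacin 16 µg/mL wells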
* hit, by the source's call; ! = not active in a repeat. Rows were chosen to be rich in hits. Some 6.7% of all compounds tested hit in one or more screens of this group.

For COc1ccc(S(=O)(=O)N(C)C[C@@H]2OCCCC[C@H](C)Oc3ccc(NC(=O)Nc4ccc(C(F)(F)F)cc4)cc3C(=O)N([C@@H](C)CO)C[C@H]2C)cc1 the results were Pf Dd2 inh -86*, T cruzi growth 76 and C diff growth 6.
`C[C@H]1CN([C@@H](C)CO)C(=O)c2cc(NS(=O)(=O)c3cccs3)ccc2O[C@H]1CN(C)Cc1ccncc1` gave Pf Dd2 inh 31, T cruzi growth -141 and C diff growth -4.
`CCC(=O)Nc1ccc2c(c1)C(=O)N(C)C[C@@H](OC)[C@H](C)CN(C(=O)Cc1ccccn1)[C@H](C)CO2` gave Pf Dd2 inh -37 and T cruzi growth -13.
Screening COc1ccc(S(=O)(=O)Nc2ccc3c(c2)C(=O)N([C@H](C)CO)C[C@@H](C)[C@@H](CN(C)C(=O)Nc2cccc4ccccc24)OCCCC[C@@H](C)O3)cc1 returned Pf Dd2 inh -86* and T cruzi growth 71.
Screening C[C@@H](O)C#Cc1ccc2c(c1)O[C@H](CN(C)Cc1ccccc1)[C@@H](C)CN([C@@H](C)CO)S2(=O)=O returned Pf Dd2 inh -49, T cruzi growth 40 and C diff growth -4.
O=C([C@H]1[C@H](CO)[C@H]2Cn3c(ccc(-c4ccncc4)c3=O)[C@H]2N1CCC(F)(F)F)N1CCCCC1 was read as Pf Dd2 inh -6, T cruzi growth 3 and C diff growth 3.
COc1ccc2c3c([nH]c2c1)[C@H](CO)N(Cc1ccc(F)cc1)CC31CCN(C(C)=O)CC1 was read as Pf Dd2 inh -89* and C diff growth 5.
Screening Cc1ccc(S(=O)(=O)N(C)C[C@H]2Oc3ccc(NS(=O)(=O)c4cccs4)cc3CC(=O)N([C@H](C)CO)C[C@@H]2C)cc1 returned Pf Dd2 inh -49, T cruzi growth 74 and C diff growth 2.
For Cn1cnc(S(=O)(=O)N2CCCCN3[C@H](C2)[C@H](c2ccc(C4=CCCC4)cc2)[C@@H]3CO)c1 the results were Pf Dd2 inh -16, T cruzi growth 56 and C diff growth -4.
COc1ccccc1NC(=O)N1CCCCN2[C@H](CO)[C@@H](c3ccc(-c4cccc(C)c4)cc3)[C@@H]2C1 was read as Pf Dd2 inh -71, T cruzi growth 95 and C diff growth 40.
For CCCNC(=O)N1[C@H](CO)[C@H](c2ccccc2)[C@@H]1CNC(=O)c1ccc(F)cc1 the results were Pf Dd2 inh -3 and T cruzi growth 37.
`C[C@@H]1CN([C@H](C)CO)C(=O)c2cc(NC(=O)Cc3ccccc3)ccc2O[C@H]1CN(C)Cc1ccc(C(=O)Nc2ccccc2N)cc1` gave Pf Dd2 inh -51, T cruzi growth 66 and C diff growth -7.
For C[C@H](CO)N1C[C@H](C)[C@H](CN(C)C(=O)Nc2cccc3ccccc23)Oc2ccc(NC(=O)Nc3cccc4ccccc34)cc2CC1=O the results were Pf Dd2 inh -10, T cruzi growth -12 and C diff growth -7.
`CC(C)CC#Cc1ccc2c(c1)O[C@@H](CN(C)C(=O)c1cnccn1)[C@@H](C)CN([C@H](C)CO)S2(=O)=O` gave Pf Dd2 inh -9 and C diff growth 3.
C[C@H]1CN([C@@H](C)CO)S(=O)(=O)c2ccc(C#CC3CCCCC3)cc2O[C@@H]1CN(C)C(=O)Cc1ccncc1 was read as Pf Dd2 inh -68 and T cruzi growth 83.
CO[C@H](CN(C)S(=O)(=O)c1ccc(Cl)cc1)[C@@H](C)CN([C@H](C)CO)S(=O)(=O)c1cccc(Cl)c1 was read as Pf Dd2 inh -12 and T cruzi growth 76.
`C[C@H](CO)N1C[C@H](C)[C@H](CN(C)C(=O)Nc2cccc3ccccc23)OCCCC[C@H](C)Oc2ccc(NS(=O)(=O)c3ccc(F)cc3)cc2C1=O` gave Pf Dd2 inh -31, T cruzi growth 28 and C diff growth -11.
C[C@H]1CN([C@@H](C)CO)S(=O)(=O)c2ccc(Br)cc2O[C@H]1CN(C)Cc1cccnc1 was read as Pf Dd2 inh -2 and C diff growth -1.
Screening COc1ccccc1C#Cc1ccc([C@H]2[C@@H](C#N)N(C(=O)C3CC3)[C@H]2CO)cc1 returned Pf Dd2 inh -85*, T cruzi growth 91 and C diff growth 5.
For COc1ccc(S(=O)(=O)N(C)C[C@H]2Oc3c(NC(=O)c4nc5ccccc5s4)cccc3C(=O)N([C@@H](C)CO)C[C@H]2C)cc1 the results were Pf Dd2 inh -61, T cruzi growth 16 and C diff growth -1.
`COc1ccc2c3c(n(C)c2c1)[C@H](CO)NCC31CCN(Cc2cc(-c3ccccc3)on2)CC1` gave Pf Dd2 inh -91* and C diff growth -7.
For Cc1ccc(S(=O)(=O)N(C)C[C@H]2OCCCC[C@H](C)Oc3ccc(N(C)C)cc3C(=O)N([C@H](C)CO)C[C@H]2C)cc1 the results were Pf Dd2 inh -19, T cruzi growth 76 and C diff growth 3.
Screening COc1ccc(NC(=O)N2CCCCN3[C@@H](CO)[C@@H](c4ccc(C#Cc5ccccc5)cc4)[C@@H]3C2)cc1 returned Pf Dd2 inh -37, T cruzi growth 70 and C diff growth -97*.
Screening O=C(C[C@H]1CC[C@H](NC(=O)C2CCC2)[C@H](CO)O1)NCc1ccccc1Cl returned Pf Dd2 inh 16, T cruzi growth -78 and C diff growth -1.
`COc1cccc(-c2ccc(C3[C@H]4CNC[C@@H]3N4C(=O)Nc3ccc(C(F)(F)F)cc3)cc2)c1` (stereo partly drawn) gave Pf Dd2 inh 9 and C diff growth -94*!.
Screening Cc1ccc(S(=O)(=O)Nc2ccc3c(c2)C(=O)N([C@@H](C)CO)C[C@H](C)[C@@H](CN(C)C(=O)Nc2cccc4ccccc24)OCCCC[C@H](C)O3)cc1 returned Pf Dd2 inh -83*, T cruzi growth 93 and C diff growth 0.
Screening C/C=C/c1ccc([C@H]2[C@@H](CO)N(CC3CCCC3)[C@@H]2CNC(=O)NC(C)C)cc1 returned Pf Dd2 inh -94* and C diff growth 32.
For COCC#Cc1ccc2c(c1)O[C@H](CN(C)Cc1ccncc1)[C@H](C)CN([C@@H](C)CO)S2(=O)=O the results were Pf Dd2 inh 15, T cruzi growth 49 and C diff growth -5.
For CN(C)CC(=O)N1[C@H](C#N)[C@@H](c2ccc(C#CC3CCCCC3)cc2)[C@@H]1CO the results were Pf Dd2 inh -16, T cruzi growth 72 and C diff growth 1.
Screening COc1ccc(S(=O)(=O)N(C)C[C@H]2Oc3c(NC(=O)CCCCCC(=O)Nc4ccccc4N)cccc3C(=O)N([C@@H](C)CO)C[C@H]2C)cc1 returned Pf Dd2 inh -92* and C diff growth -6.
`CCCC#Cc1ccc([C@@H]2[C@H](CO)N3CCCCN(S(=O)(=O)Cc4ccccc4)C[C@@H]23)cc1` gave Pf Dd2 inh -84*, T cruzi growth 83 and C diff growth -90*.
C[C@H]1CN([C@@H](C)CO)C(=O)c2cc(/C=C/c3ccccc3)cnc2O[C@@H]1CN(C)C(=O)c1cccc(F)c1 was read as Pf Dd2 inh -83*, T cruzi growth 100 and C diff growth 1.
Screening C[C@H](CO)N1C[C@H](C)[C@H](CN(C)Cc2ccccn2)Oc2cc(C#CC3CC3)ccc2S1(=O)=O returned Pf Dd2 inh -23, T cruzi growth 59 and C diff growth -3.
